Test results from the supplement of paper PMC11732987, “Enantioselective OTUD7B fragment discovery through chemoproteomics screening and high-throughput optimisation” (Communications Chemistry, 2025).

Tests used:
Assay in all cases: log2 ratio of Biotin-Ahx-Ub-VS probe labelling (fragment/DMSO); higher = less target engagement (more negative = stronger competition), active = hit call of the paper (q ≤ 0.05, log2 ratio ≤ -1)
Conditions in all cases: compound concentration: 200 uM; treatment time: 3 h
USP42 = target: T1, USP42 (UniProt Q9H9J4)
T1 sequence (whole entry): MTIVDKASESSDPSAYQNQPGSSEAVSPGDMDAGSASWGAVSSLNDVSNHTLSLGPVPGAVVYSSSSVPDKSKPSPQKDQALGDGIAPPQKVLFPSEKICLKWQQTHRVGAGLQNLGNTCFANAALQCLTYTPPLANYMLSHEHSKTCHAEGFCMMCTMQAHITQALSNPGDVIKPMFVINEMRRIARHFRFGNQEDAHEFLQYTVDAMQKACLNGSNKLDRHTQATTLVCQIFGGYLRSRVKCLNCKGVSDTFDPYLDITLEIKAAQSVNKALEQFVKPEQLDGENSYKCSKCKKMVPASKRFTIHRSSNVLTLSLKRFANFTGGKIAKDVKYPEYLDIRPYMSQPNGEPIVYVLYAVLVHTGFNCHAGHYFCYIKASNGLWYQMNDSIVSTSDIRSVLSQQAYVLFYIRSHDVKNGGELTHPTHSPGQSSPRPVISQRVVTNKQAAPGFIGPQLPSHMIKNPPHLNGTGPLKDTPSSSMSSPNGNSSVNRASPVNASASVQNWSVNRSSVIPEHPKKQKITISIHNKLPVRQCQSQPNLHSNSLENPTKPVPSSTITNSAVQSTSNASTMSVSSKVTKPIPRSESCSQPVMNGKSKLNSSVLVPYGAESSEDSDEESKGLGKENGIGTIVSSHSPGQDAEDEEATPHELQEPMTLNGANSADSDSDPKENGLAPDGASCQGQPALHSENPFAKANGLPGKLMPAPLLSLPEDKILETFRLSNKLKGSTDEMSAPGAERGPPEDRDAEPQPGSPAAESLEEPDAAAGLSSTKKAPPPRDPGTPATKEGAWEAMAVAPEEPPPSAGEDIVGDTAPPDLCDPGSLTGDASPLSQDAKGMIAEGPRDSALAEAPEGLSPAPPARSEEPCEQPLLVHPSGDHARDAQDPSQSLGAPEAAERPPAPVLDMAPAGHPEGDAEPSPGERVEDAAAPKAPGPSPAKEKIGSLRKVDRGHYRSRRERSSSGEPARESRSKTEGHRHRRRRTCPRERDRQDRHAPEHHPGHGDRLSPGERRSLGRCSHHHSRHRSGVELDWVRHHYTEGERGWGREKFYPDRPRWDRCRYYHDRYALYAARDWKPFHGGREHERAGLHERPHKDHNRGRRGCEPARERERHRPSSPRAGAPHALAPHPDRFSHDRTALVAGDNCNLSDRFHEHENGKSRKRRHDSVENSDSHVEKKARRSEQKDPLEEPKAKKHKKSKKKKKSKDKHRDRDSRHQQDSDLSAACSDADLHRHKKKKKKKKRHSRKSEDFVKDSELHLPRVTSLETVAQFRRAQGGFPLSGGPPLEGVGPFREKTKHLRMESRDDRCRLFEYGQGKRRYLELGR
Summary of the method: (§1)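 Labelled DUBs from HEK293T lysate were NeutrAvidin-enriched, digested with LysC and trypsin, and run by diaPASEF LC-MS/MS. Before that, each 495 µg sample in Tris/CHAPS/IGEPAL buffer with protease inhibitors was treated in triplicate with fragment at 200 µM or vehicle for 3 h, then with Biotin-Ahx-Ub-VS at 0.5 µM final for 1 h. Values are average log2 ratios of fragment over vehicle by unpaired t-test, based on global-median-normalised Spectronaut label-free quantities from proteins with ≥2 unique peptides.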

USP46 = USP46 (UniProt P62068)
USP46, sequence (P62068 whole entry): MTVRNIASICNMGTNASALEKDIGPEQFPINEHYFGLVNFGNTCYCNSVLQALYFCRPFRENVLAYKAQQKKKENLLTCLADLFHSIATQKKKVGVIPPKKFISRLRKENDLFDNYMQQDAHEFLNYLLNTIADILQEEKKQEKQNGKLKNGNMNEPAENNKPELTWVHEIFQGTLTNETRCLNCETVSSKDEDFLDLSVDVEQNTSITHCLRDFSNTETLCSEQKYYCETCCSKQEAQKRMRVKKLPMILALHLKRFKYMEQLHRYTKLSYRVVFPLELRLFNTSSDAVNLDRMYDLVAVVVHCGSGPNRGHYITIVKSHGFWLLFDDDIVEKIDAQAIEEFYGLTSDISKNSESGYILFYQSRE
Summary of the method: as §1

USP47 = target: T2, USP47 (UniProt Q96K76)
T2 sequence (whole entry): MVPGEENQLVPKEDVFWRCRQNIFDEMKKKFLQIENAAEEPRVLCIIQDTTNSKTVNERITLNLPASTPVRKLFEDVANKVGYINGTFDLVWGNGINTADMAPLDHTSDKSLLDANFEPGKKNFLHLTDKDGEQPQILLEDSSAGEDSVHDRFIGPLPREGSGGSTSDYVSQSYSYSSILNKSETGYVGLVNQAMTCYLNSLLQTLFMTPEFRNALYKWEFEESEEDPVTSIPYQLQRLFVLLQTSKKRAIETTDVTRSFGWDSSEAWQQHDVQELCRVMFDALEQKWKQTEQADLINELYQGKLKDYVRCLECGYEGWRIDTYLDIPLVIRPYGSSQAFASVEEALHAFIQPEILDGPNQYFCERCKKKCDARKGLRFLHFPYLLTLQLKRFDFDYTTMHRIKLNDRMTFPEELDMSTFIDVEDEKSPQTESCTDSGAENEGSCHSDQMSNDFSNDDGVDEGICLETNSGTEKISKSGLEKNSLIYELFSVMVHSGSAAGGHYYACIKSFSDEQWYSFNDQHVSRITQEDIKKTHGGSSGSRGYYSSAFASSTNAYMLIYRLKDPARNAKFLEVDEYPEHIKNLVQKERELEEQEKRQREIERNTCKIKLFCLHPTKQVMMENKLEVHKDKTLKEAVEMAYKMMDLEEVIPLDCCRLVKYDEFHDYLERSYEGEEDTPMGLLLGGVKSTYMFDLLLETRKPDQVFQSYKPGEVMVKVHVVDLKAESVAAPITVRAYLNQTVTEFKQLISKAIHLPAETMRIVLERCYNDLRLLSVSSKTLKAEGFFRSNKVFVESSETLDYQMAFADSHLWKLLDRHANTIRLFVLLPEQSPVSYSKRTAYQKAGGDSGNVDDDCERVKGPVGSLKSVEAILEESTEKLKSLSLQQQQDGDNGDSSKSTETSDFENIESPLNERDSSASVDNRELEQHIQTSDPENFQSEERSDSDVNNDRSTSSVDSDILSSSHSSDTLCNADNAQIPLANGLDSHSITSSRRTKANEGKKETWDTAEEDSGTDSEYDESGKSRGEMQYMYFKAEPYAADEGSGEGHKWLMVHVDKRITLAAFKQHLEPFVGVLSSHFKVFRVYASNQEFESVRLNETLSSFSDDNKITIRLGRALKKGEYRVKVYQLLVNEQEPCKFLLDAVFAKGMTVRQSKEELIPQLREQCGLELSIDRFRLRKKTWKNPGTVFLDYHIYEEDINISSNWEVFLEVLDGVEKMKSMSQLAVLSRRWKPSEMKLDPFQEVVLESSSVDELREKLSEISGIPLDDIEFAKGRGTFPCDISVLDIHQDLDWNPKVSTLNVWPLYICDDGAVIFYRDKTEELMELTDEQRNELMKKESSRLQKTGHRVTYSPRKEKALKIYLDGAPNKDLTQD
Summary of the method: as §1

USP48 = target: T3, USP48 (UniProt Q86UV5)
T3 sequence (whole entry): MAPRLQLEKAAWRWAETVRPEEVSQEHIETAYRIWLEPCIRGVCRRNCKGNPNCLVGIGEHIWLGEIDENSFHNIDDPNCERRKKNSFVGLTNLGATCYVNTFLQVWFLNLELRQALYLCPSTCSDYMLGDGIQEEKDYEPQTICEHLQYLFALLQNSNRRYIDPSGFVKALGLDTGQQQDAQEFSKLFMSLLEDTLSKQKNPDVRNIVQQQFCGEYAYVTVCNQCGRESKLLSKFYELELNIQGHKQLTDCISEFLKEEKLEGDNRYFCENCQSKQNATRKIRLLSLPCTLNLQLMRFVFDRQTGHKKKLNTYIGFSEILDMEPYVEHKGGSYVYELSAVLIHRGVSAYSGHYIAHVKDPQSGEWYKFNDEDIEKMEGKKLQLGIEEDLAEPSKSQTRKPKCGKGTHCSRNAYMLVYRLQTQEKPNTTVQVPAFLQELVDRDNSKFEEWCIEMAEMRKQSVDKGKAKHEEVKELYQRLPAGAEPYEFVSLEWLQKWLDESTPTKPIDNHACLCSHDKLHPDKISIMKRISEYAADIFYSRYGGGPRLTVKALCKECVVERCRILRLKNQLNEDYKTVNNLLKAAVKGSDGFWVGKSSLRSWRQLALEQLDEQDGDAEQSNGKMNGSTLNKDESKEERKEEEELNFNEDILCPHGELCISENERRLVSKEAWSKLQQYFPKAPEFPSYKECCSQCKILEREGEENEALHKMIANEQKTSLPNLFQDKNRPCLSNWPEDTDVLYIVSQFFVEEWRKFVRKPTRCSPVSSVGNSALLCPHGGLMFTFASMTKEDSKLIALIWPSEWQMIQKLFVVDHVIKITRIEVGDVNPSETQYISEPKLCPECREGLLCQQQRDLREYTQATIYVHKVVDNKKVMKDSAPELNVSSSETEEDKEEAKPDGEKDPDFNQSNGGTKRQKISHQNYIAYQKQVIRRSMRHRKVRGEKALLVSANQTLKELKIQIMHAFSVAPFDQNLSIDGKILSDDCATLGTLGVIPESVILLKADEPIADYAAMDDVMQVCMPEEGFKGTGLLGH
Summary of the method: as §1

USP5 = target: T4, USP5 (UniProt P45974)
T4 sequence (whole entry): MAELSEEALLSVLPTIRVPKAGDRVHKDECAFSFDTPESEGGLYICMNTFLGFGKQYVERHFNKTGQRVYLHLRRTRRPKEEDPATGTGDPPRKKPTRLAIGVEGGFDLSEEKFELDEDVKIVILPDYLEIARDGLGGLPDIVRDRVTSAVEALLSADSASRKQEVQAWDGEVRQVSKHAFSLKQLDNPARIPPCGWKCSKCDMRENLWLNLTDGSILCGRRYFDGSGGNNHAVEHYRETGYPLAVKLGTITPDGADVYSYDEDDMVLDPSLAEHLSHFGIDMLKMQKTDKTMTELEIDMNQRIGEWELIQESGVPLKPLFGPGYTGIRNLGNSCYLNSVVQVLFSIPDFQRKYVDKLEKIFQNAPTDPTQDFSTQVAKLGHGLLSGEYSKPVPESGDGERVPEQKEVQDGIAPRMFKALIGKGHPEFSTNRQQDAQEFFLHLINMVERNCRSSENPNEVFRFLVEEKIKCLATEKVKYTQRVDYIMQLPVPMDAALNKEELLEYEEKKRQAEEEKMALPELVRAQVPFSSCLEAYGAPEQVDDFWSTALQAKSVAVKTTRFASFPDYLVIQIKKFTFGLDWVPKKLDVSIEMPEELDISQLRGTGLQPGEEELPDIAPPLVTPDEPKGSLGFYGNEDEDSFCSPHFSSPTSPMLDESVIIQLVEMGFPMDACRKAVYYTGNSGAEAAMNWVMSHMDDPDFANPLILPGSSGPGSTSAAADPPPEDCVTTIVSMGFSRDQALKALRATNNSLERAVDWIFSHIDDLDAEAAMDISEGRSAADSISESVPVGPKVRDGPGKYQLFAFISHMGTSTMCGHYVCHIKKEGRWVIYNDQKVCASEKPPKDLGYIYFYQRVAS
Summary of the method: as §1

USP54 = USP54 (UniProt Q70EL1)
USP54, sequence (Q70EL1 whole entry): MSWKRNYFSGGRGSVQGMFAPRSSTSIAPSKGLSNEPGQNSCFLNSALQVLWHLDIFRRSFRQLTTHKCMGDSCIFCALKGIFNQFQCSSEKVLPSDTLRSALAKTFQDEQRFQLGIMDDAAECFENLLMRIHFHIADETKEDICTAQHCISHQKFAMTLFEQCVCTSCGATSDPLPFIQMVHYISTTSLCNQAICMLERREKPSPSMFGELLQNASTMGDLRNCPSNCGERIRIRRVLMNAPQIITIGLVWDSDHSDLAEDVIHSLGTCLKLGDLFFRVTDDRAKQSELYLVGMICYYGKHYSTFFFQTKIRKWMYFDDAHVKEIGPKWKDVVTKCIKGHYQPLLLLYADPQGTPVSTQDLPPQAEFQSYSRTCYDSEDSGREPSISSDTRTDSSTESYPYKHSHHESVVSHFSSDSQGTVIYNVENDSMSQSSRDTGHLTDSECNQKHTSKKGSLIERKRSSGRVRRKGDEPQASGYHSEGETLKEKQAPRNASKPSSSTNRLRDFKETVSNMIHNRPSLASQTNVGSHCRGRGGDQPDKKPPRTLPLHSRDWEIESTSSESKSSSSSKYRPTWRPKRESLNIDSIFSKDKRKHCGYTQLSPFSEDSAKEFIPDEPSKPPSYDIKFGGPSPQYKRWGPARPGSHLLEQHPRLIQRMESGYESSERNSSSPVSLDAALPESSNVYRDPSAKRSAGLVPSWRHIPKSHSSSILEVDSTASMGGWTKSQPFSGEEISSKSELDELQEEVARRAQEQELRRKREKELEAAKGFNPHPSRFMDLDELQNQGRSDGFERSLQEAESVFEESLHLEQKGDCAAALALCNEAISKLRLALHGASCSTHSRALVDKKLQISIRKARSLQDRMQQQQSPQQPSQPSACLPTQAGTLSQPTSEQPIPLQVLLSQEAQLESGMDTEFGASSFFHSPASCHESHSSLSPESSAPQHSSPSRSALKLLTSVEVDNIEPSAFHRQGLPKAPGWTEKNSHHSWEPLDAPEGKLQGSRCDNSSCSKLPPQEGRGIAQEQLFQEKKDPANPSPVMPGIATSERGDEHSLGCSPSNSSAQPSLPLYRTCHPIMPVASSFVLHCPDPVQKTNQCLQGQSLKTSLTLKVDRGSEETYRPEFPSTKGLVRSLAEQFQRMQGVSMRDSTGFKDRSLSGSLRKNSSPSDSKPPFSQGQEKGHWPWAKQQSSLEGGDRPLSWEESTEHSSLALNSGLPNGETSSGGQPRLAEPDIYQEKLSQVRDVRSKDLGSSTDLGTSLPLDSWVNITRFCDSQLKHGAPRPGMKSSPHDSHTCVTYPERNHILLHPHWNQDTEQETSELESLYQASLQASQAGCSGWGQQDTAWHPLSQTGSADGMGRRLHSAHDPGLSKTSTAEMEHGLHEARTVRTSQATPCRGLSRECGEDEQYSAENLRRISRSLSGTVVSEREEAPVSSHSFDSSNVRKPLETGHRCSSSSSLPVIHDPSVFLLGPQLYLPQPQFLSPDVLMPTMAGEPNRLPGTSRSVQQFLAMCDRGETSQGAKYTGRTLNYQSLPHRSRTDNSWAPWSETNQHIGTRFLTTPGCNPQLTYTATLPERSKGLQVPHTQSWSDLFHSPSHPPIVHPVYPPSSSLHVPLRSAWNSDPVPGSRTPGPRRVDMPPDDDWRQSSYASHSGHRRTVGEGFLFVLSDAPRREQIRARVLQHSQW
Summary of the method: as §1

USP7 = USP7 (UniProt Q93009)
USP7, sequence (Q93009 whole entry, looked up): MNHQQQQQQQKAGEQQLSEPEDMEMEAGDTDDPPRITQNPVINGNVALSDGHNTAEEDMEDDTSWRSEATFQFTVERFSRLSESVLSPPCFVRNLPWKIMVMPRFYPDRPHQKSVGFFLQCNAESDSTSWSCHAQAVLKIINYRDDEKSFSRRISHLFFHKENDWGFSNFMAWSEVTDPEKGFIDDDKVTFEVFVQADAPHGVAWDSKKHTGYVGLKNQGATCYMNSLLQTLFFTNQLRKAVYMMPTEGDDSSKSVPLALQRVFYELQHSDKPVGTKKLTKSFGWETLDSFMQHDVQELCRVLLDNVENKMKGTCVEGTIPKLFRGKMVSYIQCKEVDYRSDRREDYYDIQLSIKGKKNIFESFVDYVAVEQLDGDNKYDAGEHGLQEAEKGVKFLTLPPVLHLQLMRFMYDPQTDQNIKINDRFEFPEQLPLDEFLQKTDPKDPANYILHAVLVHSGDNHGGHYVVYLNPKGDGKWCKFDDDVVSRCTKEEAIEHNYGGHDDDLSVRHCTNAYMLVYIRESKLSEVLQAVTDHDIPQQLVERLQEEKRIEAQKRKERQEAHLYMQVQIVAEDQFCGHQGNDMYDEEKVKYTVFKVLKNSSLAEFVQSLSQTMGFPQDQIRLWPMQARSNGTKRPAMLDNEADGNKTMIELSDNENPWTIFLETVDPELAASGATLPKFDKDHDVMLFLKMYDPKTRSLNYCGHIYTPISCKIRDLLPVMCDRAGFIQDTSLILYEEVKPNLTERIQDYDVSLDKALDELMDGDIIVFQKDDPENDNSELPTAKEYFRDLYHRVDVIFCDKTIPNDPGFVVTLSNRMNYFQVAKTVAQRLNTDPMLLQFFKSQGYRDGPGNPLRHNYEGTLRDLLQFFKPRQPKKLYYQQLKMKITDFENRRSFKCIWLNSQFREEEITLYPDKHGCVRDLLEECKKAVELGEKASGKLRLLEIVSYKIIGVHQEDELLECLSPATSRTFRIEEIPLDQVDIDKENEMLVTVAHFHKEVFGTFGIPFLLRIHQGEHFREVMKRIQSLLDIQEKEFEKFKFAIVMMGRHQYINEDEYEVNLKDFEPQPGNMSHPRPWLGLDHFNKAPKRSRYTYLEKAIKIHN
Summary of the method: as §1

USP8 = target: T5, USP8 (UniProt P40818)
T5 sequence (whole entry): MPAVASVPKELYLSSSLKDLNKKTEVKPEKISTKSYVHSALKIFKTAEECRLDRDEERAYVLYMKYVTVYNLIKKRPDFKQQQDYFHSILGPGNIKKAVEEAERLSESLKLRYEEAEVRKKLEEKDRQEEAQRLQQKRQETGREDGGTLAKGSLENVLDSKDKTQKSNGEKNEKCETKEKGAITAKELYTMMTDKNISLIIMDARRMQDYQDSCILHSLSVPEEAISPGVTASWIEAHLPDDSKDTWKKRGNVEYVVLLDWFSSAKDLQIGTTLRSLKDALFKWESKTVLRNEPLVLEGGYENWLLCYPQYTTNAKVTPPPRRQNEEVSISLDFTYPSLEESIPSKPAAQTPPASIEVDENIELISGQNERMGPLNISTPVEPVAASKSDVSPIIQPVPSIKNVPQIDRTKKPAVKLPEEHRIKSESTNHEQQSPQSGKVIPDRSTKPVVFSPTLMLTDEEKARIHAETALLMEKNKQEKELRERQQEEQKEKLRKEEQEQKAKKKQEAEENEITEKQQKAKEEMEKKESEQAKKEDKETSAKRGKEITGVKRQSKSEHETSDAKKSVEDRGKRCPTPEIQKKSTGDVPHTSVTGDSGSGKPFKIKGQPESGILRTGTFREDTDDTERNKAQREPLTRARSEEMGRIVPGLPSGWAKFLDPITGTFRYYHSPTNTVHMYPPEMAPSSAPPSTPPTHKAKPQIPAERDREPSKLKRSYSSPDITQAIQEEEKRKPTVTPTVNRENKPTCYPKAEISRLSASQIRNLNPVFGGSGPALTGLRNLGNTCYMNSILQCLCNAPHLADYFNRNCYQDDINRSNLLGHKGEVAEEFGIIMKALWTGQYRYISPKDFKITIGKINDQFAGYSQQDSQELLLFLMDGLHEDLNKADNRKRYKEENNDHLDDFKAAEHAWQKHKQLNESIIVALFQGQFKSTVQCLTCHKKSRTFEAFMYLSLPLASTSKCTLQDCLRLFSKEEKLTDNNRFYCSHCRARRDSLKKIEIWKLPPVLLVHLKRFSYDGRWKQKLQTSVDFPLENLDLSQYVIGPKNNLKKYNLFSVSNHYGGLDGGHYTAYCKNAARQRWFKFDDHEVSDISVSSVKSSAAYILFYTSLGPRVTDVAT
Summary of the method: as §1

USP9X = USP9X (UniProt Q93008)
Summary of the method: as §1

UniProt O00487 = target: UniProt O00487
UniProt O00487, sequence (O00487 whole entry): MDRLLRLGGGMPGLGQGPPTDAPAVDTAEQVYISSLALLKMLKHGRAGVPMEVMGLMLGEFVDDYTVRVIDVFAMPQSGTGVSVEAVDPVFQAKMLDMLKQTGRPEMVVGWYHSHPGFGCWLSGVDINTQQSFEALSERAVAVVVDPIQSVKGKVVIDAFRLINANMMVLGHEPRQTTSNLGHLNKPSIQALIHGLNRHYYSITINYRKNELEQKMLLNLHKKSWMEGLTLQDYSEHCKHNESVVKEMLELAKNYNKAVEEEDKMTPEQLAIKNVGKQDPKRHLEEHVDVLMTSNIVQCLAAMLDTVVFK
Summary of the method: as §1

Measured: log2 ratio of Biotin-Ahx-Ub-VS probe labelling

O=C(CCl)NC1CCS(=O)(=O)c2ccccc21 (stereo not given)
inactive: USP42 -0.57 | USP46 -0.0772 | USP47 -0.498 | USP48 -0.471 | USP5 -0.0632 | USP54 0.689 | USP7 -0.288 | USP8 -0.538 | USP9X -0.445 | UniProt O00487 -0.242
